Results: ChEMBL document CHEMBL3988442, “University of Dundee, Small-Polar-MMV Screening Library” (2021)
For some of these results: Results with a measured potency or affinity are listed apart.

Tests used:
Parameters in all cases: scale not given: direction of the effect not stated beside the values
[1] = biological target: Protein translocase subunit SecA (Escherichia coli (strain K12)) (UniProt P10408); assay: Assay to Identify E. coli SecA ATPase Inhibitors; type: functional; conditions: 30 µM
Sequence of Protein translocase subunit SecA (Escherichia coli (strain K12)) (P10408 whole entry): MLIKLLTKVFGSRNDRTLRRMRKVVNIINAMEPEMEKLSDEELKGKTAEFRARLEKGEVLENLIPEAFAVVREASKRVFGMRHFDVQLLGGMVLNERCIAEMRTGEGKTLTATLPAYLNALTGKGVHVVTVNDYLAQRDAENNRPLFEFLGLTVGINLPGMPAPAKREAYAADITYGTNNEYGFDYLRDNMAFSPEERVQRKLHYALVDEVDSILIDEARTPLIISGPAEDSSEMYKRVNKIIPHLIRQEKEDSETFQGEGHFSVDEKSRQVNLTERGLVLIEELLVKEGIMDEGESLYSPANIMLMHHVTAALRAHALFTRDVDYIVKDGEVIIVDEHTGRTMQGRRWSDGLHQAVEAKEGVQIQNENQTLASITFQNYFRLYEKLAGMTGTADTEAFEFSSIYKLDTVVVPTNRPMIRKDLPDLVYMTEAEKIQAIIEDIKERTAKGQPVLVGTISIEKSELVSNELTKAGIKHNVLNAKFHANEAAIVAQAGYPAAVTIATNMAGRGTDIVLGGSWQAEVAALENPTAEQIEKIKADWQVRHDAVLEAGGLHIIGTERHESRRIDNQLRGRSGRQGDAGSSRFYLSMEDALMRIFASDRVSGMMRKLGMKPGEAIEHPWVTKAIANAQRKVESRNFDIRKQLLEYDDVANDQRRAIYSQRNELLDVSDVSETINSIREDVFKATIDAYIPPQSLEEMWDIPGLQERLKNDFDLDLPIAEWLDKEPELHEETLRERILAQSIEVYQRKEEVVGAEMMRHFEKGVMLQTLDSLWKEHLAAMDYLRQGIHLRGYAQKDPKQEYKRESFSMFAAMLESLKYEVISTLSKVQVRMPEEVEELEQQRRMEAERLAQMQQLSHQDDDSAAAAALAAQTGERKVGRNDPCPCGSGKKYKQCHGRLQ

[2] = biological target: T1, Ubiquitin-activating enzyme e1, putative (Leishmania donovani (strain BPK282A1)) (UniProt E9BSI1); assay: Leishmania donovani Ubiquitin Activating Enzyme (LdE1); type: functional; conditions: 30 µM
T1 sequence (whole entry): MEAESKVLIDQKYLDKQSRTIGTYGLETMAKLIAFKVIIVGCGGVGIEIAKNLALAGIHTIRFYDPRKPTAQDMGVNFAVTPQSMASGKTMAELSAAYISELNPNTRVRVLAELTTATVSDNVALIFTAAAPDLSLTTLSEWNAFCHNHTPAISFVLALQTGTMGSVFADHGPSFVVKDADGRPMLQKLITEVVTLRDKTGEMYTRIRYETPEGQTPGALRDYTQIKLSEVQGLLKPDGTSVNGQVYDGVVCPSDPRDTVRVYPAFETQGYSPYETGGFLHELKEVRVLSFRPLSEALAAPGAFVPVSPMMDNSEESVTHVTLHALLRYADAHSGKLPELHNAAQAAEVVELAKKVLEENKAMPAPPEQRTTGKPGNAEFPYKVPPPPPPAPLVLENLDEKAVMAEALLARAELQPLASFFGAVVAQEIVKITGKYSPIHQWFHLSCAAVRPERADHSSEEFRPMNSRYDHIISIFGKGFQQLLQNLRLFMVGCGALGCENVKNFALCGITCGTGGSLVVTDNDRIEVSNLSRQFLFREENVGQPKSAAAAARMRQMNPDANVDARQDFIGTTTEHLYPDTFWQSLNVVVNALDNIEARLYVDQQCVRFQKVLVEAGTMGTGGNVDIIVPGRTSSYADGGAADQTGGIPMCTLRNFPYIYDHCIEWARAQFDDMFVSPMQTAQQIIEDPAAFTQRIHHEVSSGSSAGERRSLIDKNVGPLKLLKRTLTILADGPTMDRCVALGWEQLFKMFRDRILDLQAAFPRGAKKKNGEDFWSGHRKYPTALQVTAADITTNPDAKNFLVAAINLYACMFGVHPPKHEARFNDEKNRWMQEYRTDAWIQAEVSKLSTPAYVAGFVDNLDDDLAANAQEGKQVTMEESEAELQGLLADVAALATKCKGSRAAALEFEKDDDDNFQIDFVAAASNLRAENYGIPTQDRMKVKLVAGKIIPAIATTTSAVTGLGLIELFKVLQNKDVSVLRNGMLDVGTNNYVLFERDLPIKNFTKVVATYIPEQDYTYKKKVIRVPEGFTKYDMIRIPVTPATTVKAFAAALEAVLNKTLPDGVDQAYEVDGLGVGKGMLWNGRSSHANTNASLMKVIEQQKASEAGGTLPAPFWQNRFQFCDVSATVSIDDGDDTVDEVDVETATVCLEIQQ

[3] = biological target: AMP-activated protein kinase, AMPK (Homo sapiens) (UniProt P54646+O43741+P54619+Q9UGJ0+Q9Y478+Q13131+Q9UGI9); assay: AMP-dependent Kinase enzyme assay. An in vitro enzyme assay that detects ADP turnover that is directly proportional to AMPK activity. This uses naive AMPK that is activated during the assay with MK-8722; type: functional; conditions: 30 µM
[4] = biological target: Sialic acid-binding Ig-like lectin 9 (Homo sapiens) (UniProt Q9Y336); assay: Hs-Siglec9 ALPHAscreen SOP 20170721; conditions: 10 µM
Sequence of Sialic acid-binding Ig-like lectin 9 (Homo sapiens) (Q9Y336 whole entry): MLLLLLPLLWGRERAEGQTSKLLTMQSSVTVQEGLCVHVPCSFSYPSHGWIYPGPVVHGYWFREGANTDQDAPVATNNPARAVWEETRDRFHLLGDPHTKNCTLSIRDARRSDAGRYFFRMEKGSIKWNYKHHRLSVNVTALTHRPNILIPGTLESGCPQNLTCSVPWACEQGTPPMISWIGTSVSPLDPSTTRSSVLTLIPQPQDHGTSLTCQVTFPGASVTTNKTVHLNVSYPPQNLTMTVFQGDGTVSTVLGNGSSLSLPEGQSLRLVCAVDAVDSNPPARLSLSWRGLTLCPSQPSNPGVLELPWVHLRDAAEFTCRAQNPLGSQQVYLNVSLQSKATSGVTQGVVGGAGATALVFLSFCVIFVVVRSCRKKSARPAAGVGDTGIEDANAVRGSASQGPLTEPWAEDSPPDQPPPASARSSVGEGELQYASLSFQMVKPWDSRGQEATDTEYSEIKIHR

Trypanosoma cruzi = assay: Trypanosoma cruzi phosphomannomutase and mannose-1-phosphate guanylyltransferase assay; type: functional; conditions: 10 µM
[5] = biological target: T2, Arginase-2, mitochondrial (Homo sapiens) (UniProt P78540); assay: in vitro enzyme assay to detect the production of urea directly proportional to the activity of Arginase II; type: functional; conditions: 33.3 µM; note: in the data most compounds retested in dose-response had high values
T2 sequence (whole entry): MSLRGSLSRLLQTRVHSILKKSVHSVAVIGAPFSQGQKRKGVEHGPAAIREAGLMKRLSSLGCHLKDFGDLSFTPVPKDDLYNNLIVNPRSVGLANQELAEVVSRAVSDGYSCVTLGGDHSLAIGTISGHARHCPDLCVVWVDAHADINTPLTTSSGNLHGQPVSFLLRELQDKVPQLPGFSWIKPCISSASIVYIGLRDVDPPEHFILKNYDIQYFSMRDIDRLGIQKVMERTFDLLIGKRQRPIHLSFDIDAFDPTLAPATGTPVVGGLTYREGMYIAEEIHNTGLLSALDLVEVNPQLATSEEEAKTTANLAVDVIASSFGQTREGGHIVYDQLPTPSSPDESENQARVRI

[6] = biological target: T3, Proteasome subunit beta (Trypanosoma cruzi) (UniProt O96673); assay: Trypanosoma cruzi proteasome chymotrypsin-like activity (TcProtChymo) assay.; note: in the data most compounds retested in dose-response had high values; type: functional; conditions: 9.37 µM
T3 sequence (whole entry): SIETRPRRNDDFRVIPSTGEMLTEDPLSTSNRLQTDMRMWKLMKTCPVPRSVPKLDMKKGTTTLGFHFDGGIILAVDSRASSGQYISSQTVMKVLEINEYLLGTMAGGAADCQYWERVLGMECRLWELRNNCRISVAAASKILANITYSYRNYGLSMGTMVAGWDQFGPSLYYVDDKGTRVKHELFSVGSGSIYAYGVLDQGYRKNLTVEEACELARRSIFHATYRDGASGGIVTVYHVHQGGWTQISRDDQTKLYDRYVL

Homo sapiens = species: Homo sapiens; assay: To identify inhibition of the IFN signalling (Jak-Stat) pathway via expression of an eGFP reporter gene under the control of an IFN-stimulated response element (ISRE) containing MxA promoter.; type: functional; conditions: 30 µM
[7] = biological target: T4, Tyrosyl-tRNA synthetase, putative (Trypanosoma cruzi (strain CL Brener)) (UniProt Q4DSP6); assay: Trypanosoma cruzi tyrosyl tRNA synthetase (TcYRS) _High Tyrosine SOP; type: functional; conditions: 30 µM; note: in the data most compounds retested in dose-response had high values
T4 sequence (whole entry): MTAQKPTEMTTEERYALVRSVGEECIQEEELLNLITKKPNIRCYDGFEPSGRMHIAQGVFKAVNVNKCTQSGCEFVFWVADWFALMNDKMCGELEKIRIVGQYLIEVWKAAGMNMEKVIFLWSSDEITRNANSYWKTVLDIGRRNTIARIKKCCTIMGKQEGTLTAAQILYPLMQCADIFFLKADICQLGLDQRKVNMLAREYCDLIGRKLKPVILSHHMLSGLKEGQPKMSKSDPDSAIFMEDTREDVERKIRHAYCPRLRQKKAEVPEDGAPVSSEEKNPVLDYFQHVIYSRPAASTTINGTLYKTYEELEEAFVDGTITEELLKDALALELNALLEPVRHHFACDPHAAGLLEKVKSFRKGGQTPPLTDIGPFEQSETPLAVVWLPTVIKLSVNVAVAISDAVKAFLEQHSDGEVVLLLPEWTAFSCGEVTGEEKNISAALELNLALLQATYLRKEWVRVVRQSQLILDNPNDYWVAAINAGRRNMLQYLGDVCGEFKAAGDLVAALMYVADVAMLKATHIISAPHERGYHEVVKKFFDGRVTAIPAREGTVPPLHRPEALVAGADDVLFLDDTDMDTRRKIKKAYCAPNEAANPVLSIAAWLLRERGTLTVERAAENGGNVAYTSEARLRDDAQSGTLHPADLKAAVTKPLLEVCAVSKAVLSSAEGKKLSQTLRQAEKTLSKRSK

[8] = biological target: T4, Tyrosyl-tRNA synthetase, putative (Trypanosoma cruzi (strain CL Brener)); assay: Trypanosoma cruzi tyrosyl tRNA synthetase (TcYRS) SOP; type: functional; conditions: 30 µM
[9] = biological target: Chromo domain-containing protein 1 (Saccharomyces cerevisiae (strain ATCC 204508 / S288c) (Baker's yeast)) (UniProt P32657); assay: ScCHD-1 Enzyme Inhibition Assay; type: functional; conditions: 30 µM; note: in the data most compounds retested in dose-response had high values
Sequence of Chromo domain-containing protein 1 (Saccharomyces cerevisiae (strain ATCC 204508 / S288c) (Baker's yeast)) (P32657 whole entry, the tested form may be a part): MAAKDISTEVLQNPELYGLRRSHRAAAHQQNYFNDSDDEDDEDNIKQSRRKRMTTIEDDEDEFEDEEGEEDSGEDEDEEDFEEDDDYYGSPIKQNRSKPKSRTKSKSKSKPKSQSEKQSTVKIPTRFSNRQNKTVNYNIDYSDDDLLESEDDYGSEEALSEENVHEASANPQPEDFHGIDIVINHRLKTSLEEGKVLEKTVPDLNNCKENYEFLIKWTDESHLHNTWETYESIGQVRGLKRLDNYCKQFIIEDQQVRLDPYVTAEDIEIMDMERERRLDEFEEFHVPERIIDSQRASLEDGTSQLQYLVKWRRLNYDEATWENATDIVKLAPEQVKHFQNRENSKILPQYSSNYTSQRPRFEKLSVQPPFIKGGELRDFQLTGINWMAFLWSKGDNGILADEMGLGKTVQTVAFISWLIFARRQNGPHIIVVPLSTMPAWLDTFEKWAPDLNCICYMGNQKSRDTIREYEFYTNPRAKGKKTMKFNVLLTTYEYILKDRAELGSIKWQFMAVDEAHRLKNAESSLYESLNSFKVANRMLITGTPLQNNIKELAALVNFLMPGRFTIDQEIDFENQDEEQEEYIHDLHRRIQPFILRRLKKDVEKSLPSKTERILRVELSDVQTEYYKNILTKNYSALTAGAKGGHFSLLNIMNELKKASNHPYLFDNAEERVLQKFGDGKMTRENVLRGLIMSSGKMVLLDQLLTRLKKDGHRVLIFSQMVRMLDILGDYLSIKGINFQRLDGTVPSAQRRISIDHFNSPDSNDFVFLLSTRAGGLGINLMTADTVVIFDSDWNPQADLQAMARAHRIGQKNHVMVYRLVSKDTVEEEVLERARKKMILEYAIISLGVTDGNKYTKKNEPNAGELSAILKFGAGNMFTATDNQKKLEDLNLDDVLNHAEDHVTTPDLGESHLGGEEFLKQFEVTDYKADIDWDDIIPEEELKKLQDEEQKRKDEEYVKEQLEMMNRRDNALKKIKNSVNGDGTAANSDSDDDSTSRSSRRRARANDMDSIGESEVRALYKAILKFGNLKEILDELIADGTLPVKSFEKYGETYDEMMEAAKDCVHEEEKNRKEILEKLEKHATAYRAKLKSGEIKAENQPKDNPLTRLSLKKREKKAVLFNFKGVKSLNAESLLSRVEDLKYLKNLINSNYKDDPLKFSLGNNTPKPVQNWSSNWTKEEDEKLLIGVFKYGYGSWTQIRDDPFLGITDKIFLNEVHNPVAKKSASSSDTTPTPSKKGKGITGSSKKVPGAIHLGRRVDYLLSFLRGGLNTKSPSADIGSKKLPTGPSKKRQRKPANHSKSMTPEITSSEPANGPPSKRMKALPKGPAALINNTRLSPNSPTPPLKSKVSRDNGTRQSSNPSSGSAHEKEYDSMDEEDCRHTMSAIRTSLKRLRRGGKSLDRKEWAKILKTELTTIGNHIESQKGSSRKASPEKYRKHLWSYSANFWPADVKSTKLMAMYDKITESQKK

SMILES	Percent Effect [1]	Percent Effect [2]	Percent Effect [3]	Percent Effect [4]	Percent Effect (Trypanosoma cruzi)	Percent Effect [5]	Percent Effect [6]	Percent Effect (Homo sapiens)	Percent Effect [7]	Percent Effect [8]	Percent Effect [9]
CCc1nc(CNC(=O)Nc2ccc(C(=O)NC)cc2C)cs1	-5.84%	16%	-2.78%	18.6%	8.28%	6.25%	4.88%	11.9%	4.92%	11.1%	-7.82%
CN1CCCN(C(=O)NCc2csc(Br)c2)CC1	-5.63%	10.8%	-0.581%	13.3%	0.0929%	3.88%	3.05%	15.4%	6.93%	18.3%	-0.533%
O=C(c1ccco1)N1CCCC(c2cc(C(F)F)n3ncnc3n2)C1 (stereo not given)	-1.42%	4.05%	9.33%	28.2%	-8.5%	3.02%	3.9%	7.52%	0%	3.9%	3.66%
CC(O)CN1CCN(C(=O)c2cccc(CC#N)c2)CC1 (stereo not given)	-0.303%	23.4%	-4.34%	-2.88%	0.749%	3.92%	12.7%	27%	6.8%	2.44%	-4.3%
O=C(c1ccsc1)N1CCOC2(CCN(Cc3cccnc3)CC2)C1	-1.61%	-2.67%	3.67%	7.65%	0.579%	-3.4%	8.38%	-17%	3.12%	5%	-6.25%
CNC(=O)N1CC[C@H]2N(C)CC[C@@]2(C(=O)Nc2ccccc2)CC1	-3.9%	5.41%	-2.05%	1.61%	5.08%	4.17%	2.45%	11.5%	1.98%	6.1%	-1.69%
Cn1cc(C(=O)NC[C@@H]2OC[C@H]3CN(Cc4ccco4)CC[C@H]32)cn1	1.17%	8.22%	-8.23%	6.71%	5.75%	-2.79%	8.3%	17%	3.12%	11.1%	-3.21%
CCc1nccn1C1CCCN(C(=O)CCc2nccs2)C1 (stereo not given)	-2%	-5.41%	-10.8%	5.59%	-0.66%	-6.81%	5.77%	1.54%	1.48%	1.24%	-1.72%
Cc1cnn(C2CN(CC(O)c3ccc4c(c3)OCCO4)C2)c1 (stereo not given)	-0.511%	-24%	-2.25%	-4.57%	-0.292%	0%	7.5%	10.6%	13.7%	13.6%	-6.83%
Cn1ccnc1CN1CCC2(CC1)CC(Oc1cccnc1)C2	-2.04%	8%	4.85%	10.2%	-1.35%	-23.8%	1.88%	6.63%	10.4%	22.5%	-6.08%
CC(C)CN1CCC(c2nc3c([nH]2)CC(C)(C)CNC3=O)C1 (stereo not given)	3.37%	8.11%	-3.98%	5.96%	3.67%	16.2%	10.5%	19.8%	5.82%	19.5%	-2.21%
O=C(c1ccco1)N1CCOCC2(C1)CN(c1ccccc1)C(=O)CO2 (stereo not given)	-3.5%	2.67%	5.75%	17.4%	-3.86%	-27.8%	-1.54%	5.08%	2.08%	-2.5%	-5.45%
COc1cc(CN(C(=O)Nc2cccnc2OC)C2CC2)ccc1O	-3.67%	2.6%	7.29%	11.9%	-2.25%	-0.712%	5.91%	23.5%	3.88%	12.2%	-4.72%
NC(=O)c1cc(C2CCCN(C(=O)CCc3cscn3)C2)n[nH]1 (stereo not given)	-1.95%	0%	9.04%	3.83%	1.69%	-0.356%	1.86%	8.48%	2.91%	2.44%	-5.18%
CN(Cc1nnc(C2CC2)n1C)C1CCN(Cc2ccccc2F)C1 (stereo not given)	-3.03%	-5.48%	-2.94%	2.42%	2.18%	-3.19%	10.4%	-27.4%	0%	8.64%	-4.72%
Cc1cnn(CCNCC(=O)NCCOc2ccccc2)c1	0.828%	21.1%	4.84%	-1.9%	-5.88%	0.719%	6.85%	25.5%	4.43%	-6.17%	-8.28%
Cc1nonc1CC(=O)N1C[C@@H]2CC[C@H](C1)N(Cc1ccccc1)C2=O	-5.85%	-2.7%	-1.13%	6.66%	-4.83%	-2.86%	6.9%	0.776%	0.529%	2.44%	-2.68%
Cc1ccc(N2CCCC(NCC(=O)NC3CCOCC3)C2)nn1 (stereo not given)	-5.04%	-3.8%	-5.1%	4.11%	-1.13%	4.95%	3.94%	-13.5%	0%	5.06%	-2.4%
O=C(c1cncc(N2CCC(O)(CO)CC2)n1)N1CCCC1	-4.63%	5.33%	-3.65%	8.86%	6.72%	0%	16.9%	-11.2%	9.29%	18.5%	-7.99%
CS(=O)(=O)NC1CCN(C(=O)NCCc2ccccc2F)CC1	-4.12%	8.11%	-6.29%	9.26%	2.14%	2.03%	12%	10.3%	6.93%	25.6%	-11.2%
